The whole screen tested about 360,000 compounds, of which about 2,000 (0.56%) were called active. Inconclusive results (about 2%) are left out. Rule as the data show it: active = activity change below about -65%; inconclusive = mostly about -30% to -63%; inactive = weaker than that. The full list was thinned out, with actives kept by preference.
% is scaled to controls: 0 for no effect and ±100 for the full control effect.

In the test the target is Homeobox protein SIX1 (Homo sapiens) + Protein phosphatase EYA2 (Homo sapiens) (UniProt Q15475+O00167). In words: qHTS Assay for Inhibitors of the Six1/Eya2 Interaction. To be noted: AlphaScreen GST-Six1/His-Eya2 binding, biochemical; hits give low values. The method, boiled down: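 Compounds are tested against tagged Six1 and Eya2 proteins bridged by glutathione donor and nickel acceptor beads; after a one-hour incubation at 37 °C without light, AlphaScreen emission is recorded.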
Chain of Homeobox protein SIX1 (Homo sapiens) + Protein phosphatase EYA2 (Homo sapiens) (O00167 whole entry, looked up): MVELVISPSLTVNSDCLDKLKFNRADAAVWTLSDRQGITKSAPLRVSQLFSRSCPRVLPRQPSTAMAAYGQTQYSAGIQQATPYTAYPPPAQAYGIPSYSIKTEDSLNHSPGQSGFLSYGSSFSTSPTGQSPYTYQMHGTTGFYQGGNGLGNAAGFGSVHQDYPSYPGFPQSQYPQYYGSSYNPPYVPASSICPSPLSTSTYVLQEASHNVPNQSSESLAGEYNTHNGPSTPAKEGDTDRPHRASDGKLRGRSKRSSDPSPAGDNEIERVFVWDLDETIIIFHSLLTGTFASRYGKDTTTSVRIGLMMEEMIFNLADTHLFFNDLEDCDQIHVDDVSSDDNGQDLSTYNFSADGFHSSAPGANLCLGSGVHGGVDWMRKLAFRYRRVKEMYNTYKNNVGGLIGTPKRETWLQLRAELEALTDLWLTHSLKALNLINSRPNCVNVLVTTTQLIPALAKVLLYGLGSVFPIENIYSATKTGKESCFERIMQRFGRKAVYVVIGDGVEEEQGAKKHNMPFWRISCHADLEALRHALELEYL
Chain of Homeobox protein SIX1 (Homo sapiens) + Protein phosphatase EYA2 (Homo sapiens) (Q15475 whole entry, looked up): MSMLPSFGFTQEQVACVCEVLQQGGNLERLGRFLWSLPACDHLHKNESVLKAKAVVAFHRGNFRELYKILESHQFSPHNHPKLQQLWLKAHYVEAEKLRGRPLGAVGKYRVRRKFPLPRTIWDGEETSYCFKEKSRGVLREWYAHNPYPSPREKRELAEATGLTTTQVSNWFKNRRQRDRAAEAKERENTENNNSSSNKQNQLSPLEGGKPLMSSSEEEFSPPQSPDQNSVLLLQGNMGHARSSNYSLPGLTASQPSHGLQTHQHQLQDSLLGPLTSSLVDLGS
On the technique in general: Quantitative high-throughput screening tests each substance at several concentrations.
Take `Cn1c(N)c(C(=O)COC(=O)c2cnc(Cl)c(Cl)c2)c(=O)n(C)c1=O`: the activity change is -92.3% (active).

As to `CC(=O)N1CCCc2cc(S(=O)(=O)N3CCCC(C(=O)N4CCN(c5cccc(Cl)c5)CC4)C3)ccc21` (configuration not stated), the activity change is -12.9% (inactive).

On to `COc1cccc(-n2c(SCC(=O)NC3CCS(=O)(=O)C3)nc3ccccc3c2=O)c1` (configuration not stated), for which the activity change is -0.378% (inactive).

For the compound `O=C(O)C1C2CC2CN1C(=O)c1ccc(Cl)cc1Cl` (configuration not stated), the activity change is 2.75% (inactive).

With `CCCNC(=O)C[C@@H]1CC[C@@H]2[C@H](COC[C@H](O)CN2C(=O)c2cc(Cl)cc(Cl)c2)O1`, the activity change was 9.3% (inactive).

`Cc1ccc(/C=C/C(=O)OCC(=O)Nc2cccnc2Cl)cc1`: the activity change was -0.924% (inactive).

As for `O=C1COc2ccc(S(=O)(=O)NCCc3ccc(Cl)cc3)cc2N1`, the activity change is 6.96% (inactive).

Regarding `O=C(Nc1ccc(F)cc1)C(CCc1ccccc1)N1CCN(CC(=O)N2CCCC2)CC1` (configuration not stated), the activity change is 1.59% (inactive).

With `CC1(C)OC(=O)C2=C(C[C@@H](C3CC3)O[C@H]2CCc2cccc(Cl)c2)O1`, the activity change was 7.67% (inactive).

For the compound `CCOC(=O)c1c(C)oc2ccc(OCC(=O)N(CC)CC)cc12`, the activity change is -68.9% (active).

Consider `O=C(CSc1nnc(-c2ccncc2)o1)Nc1cccc(Cl)c1`, for which the activity change is -1.81% (inactive).

Regarding `Cc1nnc(N/N=C/c2ccccn2)[nH]c1=O`, the activity change was -72.8% (active).

Take `O=C(NCc1ccccc1)C(c1ccc(F)cc1)N1CCN(C(=O)C2CCCO2)CC1` (configuration not stated): the activity change was 20.6% (inactive).

As for `O=c1ccc2c(-c3ccccc3S(=O)(=O)O)c3ccc(O)c(O)c3oc-2c1O`, the activity change is -87.1% (active).

As for `CCCc1c(C(=O)Nc2ccc(F)cc2)cnn1-c1ccccc1`, the activity change was 1.46% (inactive).

`CCCCNC(=O)C[C@@H]1C[C@@]2(C(=O)OC)CC(C)(C)CC=C2N(Cc2ccco2)C1=O`: the activity change was -8.69% (inactive).

In the case of `CCCC(C(=O)OCCN(CC)CC)(c1ccccc1)c1ccccc1`, the activity change is -20.2% (inactive).

As to `COC(=O)c1ccc(NC(=O)CSc2nc(N)c(NC(=O)c3ccc(Br)o3)c(=O)[nH]2)cc1`, the activity change was -66.4% (active).

In the case of `CCOC(=O)[C@]12CCCC=C1N(CCC1=CCCCC1)C(=O)[C@H](CC(=O)N1CCN(C(=O)c3ccco3)CC1)C2`, the activity change is -5.37% (inactive).

In the case of `Cc1ccc(-c2c(N)nc3ncccn23)cc1`, the activity change is -9.22% (inactive).

With `NN=C(NN=Cc1ccccc1)c1ccccc1`, the activity change was 15.8% (inactive).

Take `CCOC(=O)[C@]12CCC=C1N(CCC1=CCCCC1)C(=O)[C@H](CC(=O)NCc1ccc(C)o1)C2`: the activity change was -7.25% (inactive).

On to `O=C(NCCN1C(=O)C2C3C=CC(C3)C2C1=O)Nc1ccccn1` (configuration not stated), for which the activity change is 2.02% (inactive).

Regarding `C/C(=N/NC(=O)CCc1ccccc1)c1ccco1`, the activity change is 2.7% (inactive).

`Cc1nn(C)cc1C(=O)NNC(=S)Nc1ccc(Cl)cc1`: the activity change is 0.473% (inactive).

Take `CCOC(=O)[C@]12CCCC=C1N(CCC1=CCCCC1)C(=O)[C@H](CC(=O)N1CCSCC1)C2`: the activity change was -5.61% (inactive).

For the compound `COC(=O)C[C@@H]1C=C[C@@H](NC(=O)c2ccc3c(c2)OCO3)[C@@H](CO)O1`, the activity change was -3.63% (inactive).

Take `Cc1ncc(CO)c(/C=N/NC(=O)c2cccc(S(=O)(=O)N3CCCC3)c2)c1O`: the activity change is -82.4% (active).

For the compound `COC(=O)[C@@]12C[C@@H](CC(=O)N3CCCCC3)C(=O)N(Cc3ccc4c(c3)OCO4)C1=CCC(C)(C)C2`, the activity change is -15.9% (inactive).

On to `Cc1cccc(C)c1NC(=O)C(c1cccc2ccccc12)n1c(=O)c(-c2ccco2)nc2ccccc21` (configuration not stated), for which the activity change is -22.2% (inactive).

With `O=C(CN1CCN(Cc2ccccc2)CC1)NC(c1ccccc1)c1ccccc1`, the activity change was -3.09% (inactive).

On to `CC(=NNC(=O)c1ccc2nc[nH]c2c1)c1ccc(Br)cc1`, for which the activity change is 0.936% (inactive).

As for `CCOc1cc(N2CCOCC2)c(OCC)cc1NC(=O)COC(=O)[C@H](Cc1c[nH]c2ccccc12)NC(C)=O`, the activity change was 0.0588% (inactive).

In the case of `Cc1nc(N)sc1N=Nc1c(C)n(C)n(-c2ccccc2)c1=O`, the activity change is -66.7% (active).

`CCOC(=O)N1CCN(C(=O)COc2ccc3oc4c(c3c2)CCCC4)CC1`: the activity change is -10.2% (inactive).

For `O=C(COC(=O)COc1cc(Cl)c(Cl)cc1Cl)NC1CC1`, the activity change is 3.24% (inactive).

As for `CCc1ccc(-c2cc(C)no2)cc1S(=O)(=O)NCCc1ccc(S(N)(=O)=O)cc1`, the activity change was -4.17% (inactive).

As for `Cc1ccc(/C=N/NC(=O)CSc2nc3ccccc3o2)cc1`, the activity change is -87.1% (active).

As for `CCCOc1ccc(Cc2c(O)nc(N)[nH]c2=O)cc1C`, the activity change is -5.12% (inactive).

Take `Cc1nc(CN(C)C(=O)CC2C(=O)NCCN2Cc2ccc(F)cc2)cs1` (configuration not stated): the activity change is 6.54% (inactive).

Take `Cc1ccc2cc(C#N)c(NCCNC(=S)NCCCN3CCOCC3)nc2c1`: the activity change was -1.85% (inactive).

Consider `OCCC#Cc1ccc(N2C(c3ccsc3)=Cc3ccc(F)cc3C2c2c[nH]c3ccccc23)cc1` (configuration not stated), for which the activity change was -7.53% (inactive).

Take `COc1ccc(CC(N)c2csc(NC(=O)Cc3ccccc3)n2)cc1` (configuration not stated): the activity change is -12.1% (inactive).

For the compound `C=CCn1c(COc2cccc3cccnc23)nnc1SCC(=O)OC`, the activity change was 0.499% (inactive).

For the compound `Cc1cc([N+](=O)[O-])c(NC2CCCCC2)c([N+](=O)[O-])c1`, the activity change was -69.3% (active).

On to `CSCCC(NC(=O)c1ccco1)C(=O)Nc1cc(C)ccn1` (configuration not stated), for which the activity change is -1.3% (inactive).

On to `O=C(COc1ccc(Cl)cc1)NCc1nnc(SCC(=O)NCC2CCCO2)o1` (configuration not stated), for which the activity change was 17.7% (inactive).

As to `Cc1cccc(N(CC(=O)N2CCCC2)S(C)(=O)=O)c1C`, the activity change was 7.01% (inactive).

Turning to `COC(=O)[C@]12CCCCC=C1N(Cc1ccc3c(c1)OCO3)C(=O)[C@H](CC(=O)N1CCOCC1)C2`, the activity change is 7.68% (inactive).

Turning to `Cc1cc(NC(=O)CSc2ncc(C(F)(F)F)cc2Cl)no1`, the activity change is 1.15% (inactive).

Turning to `CC1(C(=O)NCc2ccccc2)CSCC(=O)N1CCCn1ccnc1` (configuration not stated), the activity change was -4.73% (inactive).

Regarding `Cc1c(NC(=O)CSc2cccc3cccnc23)c(=O)n(-c2ccccc2)n1C`, the activity change is -90.9% (active).

On to `CCCc1nc2ccccc2n1C(C)C(=O)NC(C)(C)C` (configuration not stated), for which the activity change is -4.69% (inactive).

Consider `FC(F)(F)c1cccc(-c2nc3ccccc3n2C(c2ccccc2)c2nc3ccccc3[nH]2)c1` (configuration not stated), for which the activity change is -13.3% (inactive).

For the compound `Cc1[nH]nc(SCC(=O)NCC(C)C)c1[N+](=O)[O-]`, the activity change was 3.57% (inactive).

As for `CCC(CC)C(C(=O)NC1CCCC1)N1CCN(c2cc(C)nc3ccccc23)CC1` (configuration not stated), the activity change is 0.151% (inactive).

For the compound `Cc1ccc(NC(=O)CSc2nnc(CNC(=O)c3ccccc3F)o2)cc1Cl`, the activity change was 8.8% (inactive).

In the case of `O=S1(=O)CC(N2CCSCC2)CN1Cc1cn(Cc2cccc(Cl)c2)nn1` (configuration not stated), the activity change was 0.627% (inactive).

Take `O=C(CSc1cccc2cccnc12)N/N=C/c1cccnc1`: the activity change was -80.7% (active).

As to `O=C(Nc1ccccc1F)C1C2C=CC3(O2)C1C(=O)N(c1cccnc1)C3C(=O)NC1CCCCC1` (configuration not stated), the activity change was 4.1% (inactive).

`Cc1cc(=O)oc2cc(OCC(=O)N3CCN(c4ccc(F)cc4)CC3)c(Cl)cc12`: the activity change is 3.08% (inactive).

As to `CC[C@]1(c2ccccc2OC)C(=O)N(C(=O)OC)N1C(=O)OC`, the activity change was -0.457% (inactive).

For the compound `O=[N+]([O-])c1ccccc1S(=O)(=O)Nc1cccc2cccnc12`, the activity change was -91.7% (active).

Consider `Cc1[nH]c2ccccc2c1C(=O)c1cc([C@H](NC(=O)OC(C)(C)C)C(C)C)sc1N`, for which the activity change is -28% (inactive).

Consider `O=C(c1ncn2c1c(=O)[nH]c1ccccc12)N1CCc2ccccc2C1`, for which the activity change is -3.9% (inactive).

As for `COC(=O)C1=CN(c2c(C)cc(C)cc2C)C(N)=C(C#N)C1c1cccc(F)c1` (configuration not stated), the activity change is -17.6% (inactive).

With `COC(=O)[C@@]12C[C@@H](CC(=O)NCCCCc3ccccc3)C(=O)N(CCc3ccc(OC)c(OC)c3)C1=CCC(C)(C)C2`, the activity change is -8.99% (inactive).

For `COc1cccc(CNC(=O)C2CCN(S(=O)(=O)c3cccc4cccnc34)CC2)c1`, the activity change was -4.19% (inactive).

For `O=C(NC1CCCCC1)C(c1cc2ccccc2o1)n1c(=O)c(-c2ccco2)nc2ccccc21` (configuration not stated), the activity change is 6.65% (inactive).

As for `CC1CCN(S(=O)(=O)c2ccc3[nH]c(=O)ccc3c2)CC1`, the activity change is -0.516% (inactive).

On to `O=[N+]([O-])c1ccc2nc(-c3ccccn3)[nH]c2c1`, for which the activity change was -72.6% (active).

On to `Cc1cc(C(=O)N/N=C/c2cc([N+](=O)[O-])cc(C)c2O)n[nH]1`, for which the activity change was -77.5% (active).

`O=C1CN(C(=O)c2ccccc2F)C(c2ccc(F)cc2)c2cc(F)ccc2N1` (configuration not stated): the activity change was 10.1% (inactive).

Consider `CCOc1ccc(N/C(N)=N/c2nc(C)c(C)c(=O)[nH]2)cc1`, for which the activity change was 1.12% (inactive).

For the compound `CCOc1ccc(-n2c(O)c(/C=N/Nc3nnc(C)c(=O)[nH]3)c3ccccc3c2=O)cc1`, the activity change is -93.7% (active).

Regarding `CCc1ccc(Oc2coc3cc(OC(=O)c4cc5ccccc5oc4=O)ccc3c2=O)cc1`, the activity change is -6.39% (inactive).

As to `CCCCn1nnnc1C1(C)CCC(=O)N1Cc1ccc(OC)c(OC)c1` (configuration not stated), the activity change was -14.1% (inactive).

Consider `Cn1c(CNc2nc(-c3ccccc3)cs2)nnc1SCC(=O)c1ccccc1`, for which the activity change was -73.7% (active).

As to `Cn1c(SCC(=O)c2ccc(F)cc2)nnc1-c1ccccn1`, the activity change is 3.69% (inactive).

For `CCOc1ccc(N2C(=O)CSC2=NC#N)cc1`, the activity change was 2.91% (inactive).

Turning to `CC1Cc2[nH][nH]c(=O)c2C(C2CC2)O1` (configuration not stated), the activity change is -3.07% (inactive).

With `COc1ccc(CC(=O)N/N=C(\C)c2ccccn2)cc1`, the activity change was -85.5% (active).

As for `Cc1ccc(C(=O)Nc2c(-c3ccccc3)[nH][nH]c2=O)cc1`, the activity change was 3.7% (inactive).

Take `CC1CCN(S(=O)(=O)c2nnc(NC(=O)COc3ccccc3F)s2)CC1`: the activity change is 3.54% (inactive).

With `O=C(C[C@H]1CC[C@@H](NC(=O)c2ccncc2)[C@@H](CO)O1)NCC1CC1`, the activity change is 8.47% (inactive).

On to `CCC(=O)Nc1ccc(C(=O)CSc2nnc(CNc3ccc(Cl)cc3)o2)cc1OC`, for which the activity change was -0.882% (inactive).

As for `COc1ccc(-n2c(C)cc(C(=O)CN3C(=O)NC4(CCc5ccccc54)C3=O)c2C)cc1` (configuration not stated), the activity change is -14.9% (inactive).

In the case of `O=C(Oc1cccc(C(=S)N2CCOCC2)c1)c1cccc(Cl)c1`, the activity change is -18.4% (inactive).

On to `CO[C@@H]1CN(C)C(=O)c2cc(NC(=O)C3CC3)ccc2OC[C@H](C)N(C(=O)CN2CCOCC2)C[C@@H]1C`, for which the activity change is -0.378% (inactive).

Turning to `O=C1NC[C@H](CCCCN2C[C@H](Cc3ccccc3)N(Cc3ccccc3)C(=O)C2=O)N(CCc2ccc(O)cc2)C1=O`, the activity change is -1.72% (inactive).

Turning to `Cc1ccc(S(=O)(=O)c2cc3c(=O)n4cccc(C)c4nc3n(CCc3ccccc3)c2=N)cc1C`, the activity change is 0.223% (inactive).

In the case of `O=C(NCCCn1ccnc1)C(=O)NCC1OCCN1S(=O)(=O)c1cc(F)ccc1F` (configuration not stated), the activity change is -72.2% (active).

(Values after PubChem BioAssay AID651725 (National Center for Advancing Translational Sciences (NCATS), 2012).)
